Data on 34 compounds can be found in PubChem BioAssay (NCI).

Compounds without any hit were thinned out: in the full panel of roughly 83,000, 20% have a hit.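 Results are percent growth after 48 hours of single-concentration exposure. 100 means growth as in untreated cells, lower positive values show inhibition; negative values down to -100 show cell death.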 Values without a mark were called inactive. Calls of active or inactive are those of the source. The calls were made as follows: active = growth percent below 10; inactive = the rest.

For the assay, the system named is T-47D breast. Nature of the assay: NCI-60 one-dose screen, 48 h (100 = growth as untreated, 0 = no growth, -100 = all killed). The note with it: 10 µM unless noted.
Turning to `CN1CCN(Cc2ccc(NC(=O)c3cncc(C#Cc4cnc5ccc(OCC6(C)COC6)nn45)c3)cc2C(F)(F)F)CC1`, the growth was -49.9% (active).

In the case of `CC(=O)c1cc(C(=O)c2ccc(Br)cc2)n2cc(C)cc(C)c12`, the growth is 78.8%.

As to `COC(=O)C[Se]C(=O)Cc1c(C)n(C(=O)c2ccc(Cl)cc2)c2ccc(OC)cc12`, the growth is 83%.

For `N#Cc1cccc(CN2CCC3=C(C2)C(=O)N(Cc2ccc(Cl)cc2)C2=NCCCN23)c1`, the growth was 21.2%.

Take `C=CCn1c(SCC(=O)Nc2ccc(C(=O)/C=C/c3ccc(C)cc3)cc2)nnc1-c1c[nH]c2ccccc12`: the growth was 70%.

Consider `CCCn1cnc2c(c1=N)C(c1ccc(OC)cc1)c1sc3c(CC)cccc3c1O2` (centres undefined), for which the growth was 27.9%.

As to `Cc1ccc(-c2cc3nc(C(Cl)Cl)nc(C)n3n2)cc1`, the growth was 94.6%.

Regarding `CCOC(=O)C(=O)CC(=O)N1C(=S)NC(=O)C1CC(C)C` (centres undefined), the growth was 109%.

Consider `COc1ccc(-c2nc(C(Cl)Cl)nc3cc(-c4ccccc4)nn23)cc1`, for which the growth is 45.8%.

Take `CNC(=O)c1cc(-c2ccc(NS(=O)(=O)c3ccc(C)cc3)cc2)nc2cccnc12`: the growth is 98%.

For `NC(N)=Nc1ccc(Oc2cccc(Nc3ccc(Cl)c(C(F)(F)F)c3)c2)cn1`, the growth is 15.1%.

For `CCN1CCN(Cc2ccc(C(=O)Nc3ccc(C)c(Oc4ccc(-c5[nH]nc6ncnc(N)c56)cc4)c3)cc2C(F)(F)F)CC1`, the growth is 100%.

`COc1ccc(NC(=O)Nc2ccc3c(ccn3C(=O)c3cccc(F)c3)c2)cc1`: the growth was 75.9%.

Take `CCn1c(SCC(=O)Nc2cccc(C(=O)/C=C/c3ccccc3Cl)c2)nc2ccccc2c1=O`: the growth is 81.3%.

Regarding `COc1ccc(-c2nn(-c3ccc(S(C)(=O)=O)cc3)cc2/C=N/O)cc1`, the growth was 106%.

In the case of `NC(N)=Nc1ccc(Oc2ccc(Nc3ccc(Cl)c(C(F)(F)F)c3)cc2)cc1`, the growth was 41.1%.

In the case of `COc1ccc(NC(=O)CSc2nnc(-c3ccc4nc(-c5ccc(OC)c(OC)c5)[nH]c4c3)o2)cc1OC`, the growth was 90.3%.

For `Cc1ccc(-n2c(/C=C3\C(=O)Nc4ccccc43)ccc2CO)cc1`, the growth was 77.4%.

Regarding `O=C(NNc1nc2cc(F)ccc2n2c(CO)ccc12)c1cnccn1`, the growth is 11.7%.

Regarding `Nc1ccccc1NC(=O)c1ccc(NC(=O)C/C=C/c2cccnc2)cn1`, the growth was 8.26% (active).

Consider `Cn1ccnc1C(=O)/C=C/c1ccc(CNC(=O)c2c(F)c(F)c(F)c(F)c2F)cc1`, for which the growth was 41.4%.

Regarding `C#C[C@]1(O)CC[C@H]2[C@@H]3CC=C4c5sc(-c6cccc(O)c6)nc5CC[C@]4(C)[C@H]3CC[C@@]21C`, the growth is 1.25% (active).

Turning to `COc1cc2c(cc1OC)C(Sc1ccc(F)cc1)c1c(nc(N)c(C#N)c1N)O2` (centres undefined), the growth was -28.1% (active).

In the case of `N#Cc1cn(Cc2ccc(Cl)cc2Cl)c(C(=O)c2ccc(Br)cc2)c1N`, the growth was 87.8%.

Consider `O=C(O)c1ccc(-n2cc(CNc3cc(F)c(F)c(F)c3)c(-c3cccc(F)c3)n2)cc1`, for which the growth is 81.6%.

For `CCc1cccc(NC(=O)CNc2cc(S(=O)(=O)N(C)C)cc(C)c2C)c1`, the growth is 88.8%.

On to `COc1ccc2c(c1)c(-c1cc(N)n3nc(-c4cn(C)c5ccc(OC)cc45)cc3n1)cn2C`, for which the growth was 96.2%.

With `C=C(C=O)[C@@H]1CC[C@]2(COC(C)=O)CC[C@]3(C)C(CC[C@@H]4[C@@]5(C)CC[C@H](OC(C)=O)C(C)(C)[C@@H]5CC[C@]43C)[C@@H]12` (some centres undefined), the growth was 4.4% (active).

With `COc1ccc(-c2nc3ccc(-c4nnc(SCC(=O)Nc5ccc(C(=O)/C=C/c6ccc(Cl)cc6)cc5)o4)cc3[nH]2)cc1`, the growth was 92.8%.

Consider `COc1ccc(/C=C(\C#N)C(=O)N2c3ccccc3Sc3ccc(SC)cc32)cc1F`, for which the growth was 70.9%.

As to `O=C(CNc1nc(-c2cccc([N+](=O)[O-])c2)cs1)Nc1cccc(Cl)c1`, the growth is 100%.

Turning to `CC1(C)CC[C@]23CC[C@]4(C)[C@H](CC[C@@H]5[C@@]6(C)CCCN(CO)C(C)(C)[C@@H]6CC[C@]54C)[C@H]2[C@H]1OC3`, the growth was 57.3%.

In the case of `C=C(C=O)[C@@H]1CC[C@]2(C)[C@H](CC=C3[C@H]4[C@@H](C)[C@H](C)CC[C@]4(C(=O)OC)CC[C@]32C)[C@@]1(C)CCC#N`, the growth was 22.4%.

In the case of `CN(C)C(=O)c1cc(-c2ccc3ncnc(NCc4ccccc4)c3c2)cnc1N`, the growth was 62%.
